# PMC5540273 (PLoS ONE, 2017)
# Legend:
# Settings in all cases: concentration: 1 μM, replicates: in singlicate; n = 1
# MERTK = test system: MERTK
# MET = test system: MET
# MINK = test system: T1, MINK
# T1 construct: gene MINK1
# MKK7 = test system: MKK7
# MKNK1 = test system: MKNK1
# MKNK2 = test system: MKNK2
# MLCK = test system: T2, MLCK
# T2 construct: gene MYLK3
# MLK1 = test system: T3, MLK1
# T3 construct: gene MAP3K9
# MLK2 = test system: MLK2
# MLK3 = test system: MLK3
# MRCKA = test system: MRCKA
# MRCKB = test system: T4, MRCKB
# T4 construct: gene CDC42BPB
# MST1R = test system: MST1R
# MST1 = test system: T5, MST1
# T5 construct: gene STK4
# MST2 = test system: T6, MST2
# T6 construct: gene STK3
# MST3 = test system: T7, MST3
# T7 construct: gene STK24
# MST4 = test system: MST4
# MTOR = test system: MTOR
# MUSK = test system: MUSK
# MYLK2 = test system: MYLK2
# 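Note: KINOMEscan kinase panel screen.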
compound,measurement,setting,value
CSc1nn2c(=O)cc(N3CCOCC3)nc2n1Cc1cccc(Cl)c1Cl [GSK2347225],%Inh,MERTK,40%
same,%Inh,MET,0%
same,%Inh,MINK,21%
same,%Inh,MKK7,0%
same,%Inh,MKNK1,20%
same,%Inh,MKNK2,2%
same,%Inh,MLCK,13%
same,%Inh,MLK1,0%
same,%Inh,MLK2,4%
same,%Inh,MLK3,11%
same,%Inh,MRCKA,29%
same,%Inh,MRCKB,4%
same,%Inh,MST1R,59%
same,%Inh,MST1,6%
same,%Inh,MST2,0%
same,%Inh,MST3,4%
same,%Inh,MST4,0%
same,%Inh,MTOR,28%
same,%Inh,MUSK,16%
same,%Inh,MYLK2,15%
CNc1nccc(-c2c(-c3ccc(F)cc3)ncn2CCCN2CCOCC2)n1 [SB-222516],%Inh,MERTK,19%
same,%Inh,MET,3%
same,%Inh,MINK,15%
same,%Inh,MKK7,0%
same,%Inh,MKNK1,3%
same,%Inh,MKNK2,0%
same,%Inh,MLCK,1%
same,%Inh,MLK1,33%
same,%Inh,MLK2,10%
same,%Inh,MLK3,0%
same,%Inh,MRCKA,8%
same,%Inh,MRCKB,0%
same,%Inh,MST1R,0%
same,%Inh,MST1,0%
same,%Inh,MST2,14%
same,%Inh,MST3,14%
same,%Inh,MST4,0%
same,%Inh,MTOR,11%
same,%Inh,MUSK,0%
same,%Inh,MYLK2,0%
Cc1cccc(-c2nc(Nc3ccc4[nH]nnc4c3)c3ccccc3n2)n1 [GW867587],%Inh,MERTK,19%
same,%Inh,MET,0%
same,%Inh,MINK,0%
same,%Inh,MKK7,0%
same,%Inh,MKNK1,8%
same,%Inh,MKNK2,0%
same,%Inh,MLCK,0%
same,%Inh,MLK1,0%
same,%Inh,MLK2,0%
same,%Inh,MLK3,0%
same,%Inh,MRCKA,0%
same,%Inh,MRCKB,2%
same,%Inh,MST1R,0%
same,%Inh,MST1,0%
same,%Inh,MST2,0%
same,%Inh,MST3,0%
same,%Inh,MST4,0%
same,%Inh,MTOR,5%
same,%Inh,MUSK,2%
same,%Inh,MYLK2,0%
Cc1ccc(O)cc1Nc1cc(C(F)(F)F)nc2ccc(-c3ccncc3)cc12 [GW630823],%Inh,MERTK,21%
same,%Inh,MET,6%
same,%Inh,MINK,0%
same,%Inh,MKK7,0%
same,%Inh,MKNK1,0%
same,%Inh,MKNK2,0%
same,%Inh,MLCK,12%
same,%Inh,MLK1,4%
same,%Inh,MLK2,2%
same,%Inh,MLK3,0%
same,%Inh,MRCKA,0%
same,%Inh,MRCKB,0%
same,%Inh,MST1R,19%
same,%Inh,MST1,0%
same,%Inh,MST2,44%
same,%Inh,MST3,18%
same,%Inh,MST4,0%
same,%Inh,MTOR,0%
same,%Inh,MUSK,0%
same,%Inh,MYLK2,4%
Cl.Cl.c1ccc(-c2cc3ccncc3cc2OC2CCNCC2)cc1 [GSK1122999],%Inh,MERTK,46%
same,%Inh,MET,0%
same,%Inh,MINK,6%
same,%Inh,MKK7,0%
same,%Inh,MKNK1,29%
same,%Inh,MKNK2,4%
same,%Inh,MLCK,10%
same,%Inh,MLK1,0%
same,%Inh,MLK2,0%
same,%Inh,MLK3,23%
same,%Inh,MRCKA,52%
same,%Inh,MRCKB,17%
same,%Inh,MST1R,53%
same,%Inh,MST1,21%
same,%Inh,MST2,6%
same,%Inh,MST3,12%
same,%Inh,MST4,0%
same,%Inh,MTOR,12%
same,%Inh,MUSK,13%
same,%Inh,MYLK2,20%
